# A selection: hits, their analogues and other compounds. The true share with any hit is near 3.9%.
# Eya2 phos inh: blocks the phosphatase activity of human Eya2; O00167; recombinant Eya2, OMFP fluorescence dephosphorylation (OMFP is methylfluorescein phosphate); Potency, µM (series often up to 76.9 µM), for inactives: at the top dose activity, negative = inhibition, actives largely listed as inhibitors; 330,000 compounds, 0.006% hits; note: potency is the fitted concentration of half-maximal effect; % is set by controls: 0 for no effect and ±100 for the full control effect
#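 Eya2 protein (added as 0.2 uM solution) was preincubated with compound for 10 min at ambient temperature in 50 mM HEPES pH 7.5, 50 mM NaCl, 5 uM MgCl2, 0.05% BSA, 1 mM DTT. OMFP (added at 50 uM) then reacted 10 min; fluorescence read at 485/525 nm.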
# USP2a inh: USP2a (human) protease inhibition; O75604; USP2 core, Ub-CHOP2 coupled fluorogenic reporter, 485/531; Potency, µM (highest dose often 38.3 µM), without a hit: at the top dose activity change, negative = inhibition, usual class: inhibitors; 330,000 compounds, 0.01% hits; AID 463254;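 note: potency is the fitted concentration of half-maximal effect; plate controls were DMSO wells for no effect and full inhibition by NEM control for full effect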
#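 USP2 core (10nM final) preincubated 30min RT with compound in 20mM Tris-HCl pH 8.0, 2mM CaCl2, 2mM beta-mercaptoethanol, 0.05% CHAPS; 25nM Ub-CHOP2 plus 25nM reporter substrate added, fluorescence (Ex485/Em531) read after 60min.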
# D1 agonist: human D1 receptor agonism. AID 504660. P21728. 360,000 compounds, 1% hits. HEK293 T-REx D1 cells, calcium flux, agonist mode. activation, % at 2 µM; in the data active = activation above about 30%; note: 0% is about no effect
#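 Tetracycline-induced HEK293 TREx D1 cells, force-coupled to calcium signalling, were dye-loaded with a no-wash calcium kit. Compound was pin-added after a 10 s baseline. Fluorescence was read kinetically at 1 cycle/s for 180 s, with calcium rises flagged as agonism.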
# D1 potentiator: human D1 dopamine receptor positive modulation; potentiation, % at 10 µM; 360,000 compounds, 0.036% hits; HEK293 TREx D1 cells, calcium flux, dopamine EC20 potentiation; P21728; in the data active = potentiation above about 30%; note: 0% is about no effect
# GALK inhibitor: blocks human galactokinase activity | AID 1868 | 270,000 compounds, 0.007% hits | Potency, µM (titrated, usually from 57.5 µM), for inactives: at the top dose activity change, negative = inhibition, most hits filed as inhibitors | P51570 | Purified GALK, Kinase-Glo residual ATP luminescence; note: potency is the fitted concentration of half-maximal effect; % is set by controls: 0 for no effect and ±100 for the full control effect
# Target sequence (P51570 whole entry, looked up): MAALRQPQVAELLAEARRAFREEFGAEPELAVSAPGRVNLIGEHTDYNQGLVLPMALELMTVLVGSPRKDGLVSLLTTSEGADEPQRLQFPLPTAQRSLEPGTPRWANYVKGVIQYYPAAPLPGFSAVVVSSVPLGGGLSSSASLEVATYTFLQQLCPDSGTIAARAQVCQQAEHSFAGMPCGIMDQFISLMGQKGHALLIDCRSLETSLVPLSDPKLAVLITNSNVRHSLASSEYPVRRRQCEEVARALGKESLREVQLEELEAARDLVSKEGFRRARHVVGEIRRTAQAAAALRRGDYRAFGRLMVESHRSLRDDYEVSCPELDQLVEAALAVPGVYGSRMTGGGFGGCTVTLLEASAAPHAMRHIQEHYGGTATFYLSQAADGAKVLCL
#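 Galactose (100 uM) and ATP (35 uM) were turned over by 5 nM GALK for 1 h at RT. Kinase-Glo Plus then converted the remaining ATP into a luminescent signal.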
# D1 antag: human D1 dopamine receptor antagonism. P21728. HEK293 TREx D1 cells, calcium flux, dopamine EC80; hits give low values. activity change, negative = inhibition, % at 10 µM. 360,000 compounds, 3.2% hits. AID 504652; in the data active = activity change below about -30%; note: % is set by controls: 0 for no effect and ±100 for the full control effect
#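 After overnight tetracycline induction at 30 C, force-coupled D1 HEK293 cells took up a no-wash calcium dye at room temperature. Compounds were added and monitored 180 s, and the response to EC80 dopamine was then recorded.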
# * hit, by the source's call; ? = inconclusive; . = no result shown; ! = not confirmed by another sample; [ ] = another dose, or the depositor's remark. Unless noted, calls come from the whole dose curve; as a rule, active = well fitted inhibition curve with a large enough effect; inconclusive = small, poorly fitted or top-dose-only effect, or effect the other way; inactive = flat fitted curve, though single readings scatter.
SMILES,Eya2 phos inh,USP2a inh,D1 agonist,D1 potentiator,GALK inhibitor,D1 antag
CCn1cc(C(=O)OCC(=O)Nc2cccc(C(C)=O)c2)c(=O)c2ccc(C)nc21,.,.,-1,0,.,0
COc1ccc(CCNc2ncnc3c2cnn3-c2cccc(Cl)c2)cc1,.,.,3,-4,.,-16
Cc1cccc(NC(=O)c2cccc(C(=O)Nc3cccc(C)n3)c2)n1,-6%,2%,2,-5,.,-15
Cc1noc(C)c1CSc1nc2ccccc2[nH]1,-13%,1%,0,-4,-1%,6
CCOC(=O)CN(C(=O)CSc1nnc(C)n1-c1ccccc1)c1cccc([N+](=O)[O-])c1,6%,-1%,1,-3,0%,-5
CCOC(=O)c1ccc(NC(=O)c2ccc3c(c2)c(C)c(C)n3Cc2ccc(F)cc2)cc1,.,.,4,-6,.,0
CN(O)C(=O)Nc1ccc([N+](=O)[O-])cc1,3%,1%,2,-6,0%,2
CC(C)NC(=O)C1CCN(c2nc3ccccc3nc2C(F)(F)F)CC1,.,.,5,-3,.,-7
O=C(NC1CCCCCCC1)c1ccco1,7%,4%,3,-5,0%,-31*
CCCCc1ccc(NC(=O)CSc2nc(=O)[nH]c3c2CCCC3)cc1,.,.,1,3,.,.
Cc1ccc(SCCNS(=O)(=O)c2ccc3c(c2)OCCO3)cc1,-7%,3%,10,-8,-4%,-33*
Nc1nc(Nc2cccc(Cl)c2)sc1C(=O)c1ccc(F)cc1,.,.,-2,-5,.,-37*
CC(C)CCn1cnc2c1c(=O)[nH]c(=O)n2Cc1ccccc1,7%,1%,2,0,.,10
CNC(=O)c1ccccc1NC(=O)c1ccco1,5%,0%,-1,0,0%,-17
Nc1nonc1-n1nnc(C(=O)N/N=C/c2ccoc2)c1-c1ccccc1,0%,4%,35*,-7,1%,17
COC(=O)c1ccc(NC(=O)C(C)N2Cc3ccccc3C2=O)cc1 (stereo not drawn),.,.,-1,0,.,-9
Cc1ccc2cccc(S(=O)(=O)Nc3c(C)n(C)n(-c4ccccc4)c3=O)c2n1,-6%,1%,4,-1,0%,-5
COc1cc(Cl)c(C)cc1NS(=O)(=O)c1c(C)nc2sccn2c1=O,.,.,2,-2,.,-44*
Cc1cc(C)c(NC(=O)c2cc(S(=O)(=O)N3CCN(c4ccccc4F)CC3)ccc2F)c(C)c1,.,.,3,-2,.,13
Cc1cc(C)c2sc(NC(=O)C3=COCCO3)nc2c1,-23%,3%,0,13,-7%,-34*
Cc1c(Cl)cccc1N1C(=O)CC(N(O)c2ccccc2)C1=O (stereo not drawn),4%,-1%,1,-3,-3%,5
CC(=O)Nc1ccc(C(=O)Nc2ccc3c(c2)OCCO3)cc1,6%,-1%,2,4,5%,4
O=C(O)CCC(=O)N1CCc2cc(S(=O)(=O)NCc3ccc(F)cc3)ccc21,.,.,2,-4,.,1
Cc1ccc(C)c(Cn2nnc(C(=O)NCc3ccc(Cl)cc3Cl)c2N)c1,.,.,19,3,.,-6
COc1cccc(-c2cc(C(F)(F)F)nc(-n3nc(C)c(Br)c3C)n2)c1,.,.,-2,-2,.,1
SMILES,Eya2 phos inh,USP2a inh,D1 agonist,D1 potentiator,GALK inhibitor,D1 antag
CCc1cccc(CC)c1NC(=O)C(CC)Sc1nc2ccncc2[nH]1 (stereo not drawn),13%,-2%,6,-8,.,-3
O=C(COc1ccc(F)cc1)Nc1nnc(SCc2cc(=O)n3ccccc3n2)s1,.,.,0,2,.,-4
COc1ccc(C2C=C(c3ccccc3)Nc3nc(NC(=O)/C=C/c4ccc(Cl)cc4)nn32)cc1 (stereo not drawn),.,.,1,1,.,-77*
CC(CCc1ccccc1)NS(=O)(=O)c1ccccc1Cl (stereo not drawn),-16%,-1%,1,-6,-2%,12
Cc1ccccc1NC(=O)Cn1cc(S(=O)(=O)N2CCCC2)c(S(=O)(=O)N2CCCC2)c1,.,.,2,-7,.,8
COc1cc(/C=N/NC(=O)C[n+]2ccccc2)cc(OC)c1OC(C)=O,-6%,3%,1,-11,-1%,-79*
Cn1c(=O)oc2cc(S(=O)(=O)Nc3ccc(O)cc3)ccc21,-2%,1%,8,-1,2%,-31*!
Cc1cc(/C=N/NC(N)=S)c(C)n1-c1ccc(Cl)cc1,-16%,-2%,5,-5,-5%,-52*
COC(=O)c1ccccc1NC(=O)Cn1cnc2cc(C)c(C)cc21,0%,3%,38*,-4,-2%,-16
COc1ccc(C(c2sc3nc(C)nn3c2O)N2CCN(Cc3ccccc3)CC2)cc1OC (stereo not drawn),-1%,-4%,2,-11,2%,-51*
COc1ccc(N2CCN(C(=O)CCc3c(C)nn(-c4ccc(N5CCCC5)nn4)c3C)CC2)cc1,.,.,-1,-3,.,-2
CN(C)c1ccc(C(CNC(=O)Cc2ccc(Cl)cc2)N2CCOCC2)cc1 (stereo not drawn),.,.,0,1,.,-5
CCOC(=O)c1cn[nH]c1N,-10%,-2%,3,8,-2%,-3
CCOc1ccc(CCNC(=O)C2CCN(C(=O)c3cc4sccc4n3CC)CC2)cc1OCC,.,.,10,-7,.,-8
Cc1cccc(C)c1OCc1cc(=O)n2c3c(sc2n1)CCCC3,.,.,0,-2,.,0
CN1CCC(=NOc2ccc([N+](=O)[O-])cc2)CC1,-10%,-1%,11,-9,7%,-52*
COC(=O)/C(=C\c1ccc([N+](=O)[O-])o1)NC(=O)c1ccccc1,-6%,1%,0,5,0%,-20
C=CCn1c(N2CCN(c3ccc(OC)cc3)CC2)nc2c1c(=O)n(C)c(=O)n2C,3%,-5%,15,-6,0%,-38*
Cc1cc(NC(=O)COC(=O)CCCOc2ccc(Cl)cc2C)no1,19%[15.4 µM],?,3,-10,0%,-30*
Cc1ccc(Nc2c(-c3cc(Br)ccc3F)nc3cc(C)ccn23)cc1,.,.,0,-4,.,4
COc1cccc(NS(=O)(=O)c2ccc3c(c2)CCN3C(C)=O)c1,?,-2%,16,-2,-1%,-15
Cc1cccc(C(=O)NNC(=S)NC(=O)c2cccs2)c1,-1%,2%,76*,-9,-3%,-6
COc1cccc(OCc2cc(C(=O)N3CCC(c4ccncc4)CC3)no2)c1,-12%,1%,14,-11,0%,-36*
Cc1ccccc1CSc1nc2c(sc3ccccc32)c(=O)n1CCCC(=O)NCCCOC(C)C,.,.,7,-6,.,-40*

# Compound activity: PubChem, National Center for Advancing Translational Sciences (NCATS)
